Drawing on PubChem BioAssay (NCATS), this text covers max response, outcome and Potency for 13 molecules.

One experiment deals with CRL-7250. Kind of experiment: Cytotoxic Profiling of Annotated Libraries Using Quantitative High-Throughput Screening (AID 1296008). The following applies: Five cell lines viability, CellTiter-Glo ATP luminescence, 48-72 h; max response: hits give low values. Put shortly: (§1)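 Compounds were pin-transferred onto cells and incubated 48 or 72 hr at 37 degree Celsius, 95% humidity. CellTiter-Glo was added, plates sat 10 min at room temperature, then ATP-coupled luminescence was imaged as the viability read-out.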
On the technique in general: In ATP-based viability assays light output follows the ATP content of the culture.

Another experiment relates to HEK293. Described as above. The following applies: Five cell lines viability, CellTiter-Glo ATP luminescence, 48-72 h; max response: hits give low values. The method, boiled down: as §1
The subject of experiment [1] is HaCat. Described as above. The following applies: Five cell lines viability, CellTiter-Glo ATP luminescence, 48-72 h; max response: hits give low values. Put shortly:
as §1

In the next experiment the test system is KB-3-1. Described as above. The note with it: Five cell lines viability, CellTiter-Glo ATP luminescence, 48-72 h; max response: hits give low values. Put shortly: as §1
Another experiment concerns NIH3T3. Described as above. The following applies: Five cell lines viability, CellTiter-Glo ATP luminescence, 48-72 h; max response: hits give low values. The method, boiled down:
as §1

Experiment [2] deals with HACAT. Kind of experiment: qHTS assay to identify novel small-molecules to repurpose for Merkel cell carcinoma treatment (AID 1296009). The following applies: MCC and control cell lines, CellTiter-Glo viability, 72 h; series mostly up to 44.8 µM. The method, boiled down: (§2)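 Viability readout: ATP luminescence (CellTiter-Glo) after 72 hr drug exposure at 37 degree celsius. Dose-response format was 8 points for NPC and 11 points for MIPE; data normalized to in-plate controls.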
Background: qHTS replaces the single test concentration by a dilution series.

The test system of a further experiment is MCC-13. Described as above. The following applies: MCC and control cell lines, CellTiter-Glo viability, 72 h; series mostly up to 46 µM. Put shortly:
as §2

Another experiment concerns MCC-26. The description is as above. The note with it: MCC and control cell lines, CellTiter-Glo viability, 72 h; series mostly up to 46 µM. The method, boiled down:
as §2

The next experiment has as its system MKL-1. Described as above. The note with it: MCC and control cell lines, CellTiter-Glo viability, 72 h; series mostly up to 46 µM. The method, boiled down:
as §2

A further experiment relates to HEK293T. The experiment is described as above. The note with it: MCC and control cell lines, CellTiter-Glo viability, 72 h. Put shortly: as §2
Setting [3] is: at 44.8 µM (top of the series) unless noted.

Structures are written as SMILES. Where “and” joins values, the source holds several entries; their conditions need not be identical. Equal values may be shown once. Inconclusive results are not listed. A structure can be active in one record and inactive in another. Unmarked numbers belong to inactive results. Calls of active or inactive are those of the source. The call rests on the fitted dose curve; in most records, active means well fitted inhibition curve with a large enough effect; inconclusive means small, poorly fitted or top-dose-only effect; inactive means flat fitted curve, though single readings scatter.
Further: nearly all actives have a fitted effect of over 60% in size.
On the % scale 0 is the no-effect control and ±100 the full control effect; potency means the concentration at half of the fitted maximal effect.

`CCCNCC(O)COc1ccccc1C(=O)CCc1ccccc1` (stereo not drawn): the max response was -5.96% in the experiment on CRL-7250; -2.94% in the experiment with HaCat [1]; -15.9% and 1.74% in the experiment on KB-3-1; -20.3% and -9.95% in the experiment on NIH3T3. The molecule was classed as inactive with CRL-7250, with HaCat [1] and with HACAT [2]. The Potency with HEK293 was 21.1 µM (active). Also, the Potency entry with MCC-13, in the experiment with MCC-26 and with MKL-1 was “inactive” in each case.
On to `NCCS(=O)(=O)O`, for which the max response with CRL-7250 is -1.77% and -3.17%; in the experiment with HEK293, -1.38%; in the experiment on NIH3T3, 0.192%. Moreover, the molecule was classed as inactive in the experiment on HEK293, in the experiment with HaCat [1], in the experiment on NIH3T3, with HACAT [2] and in the experiment with HEK293T (setting [3]). Moreover, the Potency result in the experiment on MCC-13, with MCC-26 and in the experiment on MKL-1 was “inactive” in each case.
As for `CC1(C)O[C@H]2CC(=O)OC[C@]23[C@H]2CC[C@@]4(C)[C@H](c5ccoc5)OC(=O)[C@H]5O[C@]54[C@]2(C)C(=O)C[C@@H]13`, the max response with CRL-7250 was 2.33% and 4%; in the experiment with HEK293, -8.07%; with HaCat [1], -5.81%; with NIH3T3, -0.469% and 1.76%. Further, the outcome with CRL-7250, in the experiment on HEK293, with HaCat [1], in the experiment with NIH3T3, with HACAT [2] and in the experiment on HEK293T (at 17.4 µM (top of the series)) was inactive. For the same molecule, in the experiment with HEK293T (at 44.8 µM (top of the series)), the call was inactive. In addition, the Potency result in the experiment on MCC-13 and with MKL-1 was “inactive” throughout.
For `C[C@](N)(Cc1ccc(O)c(O)c1)C(=O)O`, the max response in the experiment with CRL-7250 was -8.13% and -6.61%; in the experiment on HEK293 it was -6.72%; in the experiment on HaCat [1] it was -5.55%; in the experiment on KB-3-1 it was -5.5% and -5.11%; in the experiment with NIH3T3 it was 4.4%. Also, the outcome in the experiment with HEK293, in the experiment with HaCat [1], in the experiment with HACAT [2] and in the experiment on HEK293T (setting [3]) was inactive. The Potency entry in the experiment with MCC-13 and with MKL-1 was “inactive” in each case.
As for `CC[N+](CC)(CC)CCOc1cccc(OCC[N+](CC)(CC)CC)c1OCC[N+](CC)(CC)CC`, the max response with CRL-7250 was -17.1% and -8.63%; in the experiment on HEK293, -0.136%; with HaCat [1], -16.7%; in the experiment with KB-3-1, -10.5% and -5.4%; in the experiment on NIH3T3, -12.2%. Also, the molecule was called inactive in the experiment on HEK293, in the experiment on HaCat [1], with NIH3T3, with HACAT [2] and in the experiment with HEK293T (setting [3]). The Potency entry with MCC-13, in the experiment with MCC-26 and in the experiment on MKL-1 was “inactive” in each case.
With `CC(=O)OCC(CCn1cnc2cnc(N)nc21)COC(C)=O`, the max response is 3.84% with CRL-7250; 1.33% and 3.92% in the experiment with HaCat [1]; 3.32% in the experiment with NIH3T3. The molecule was called inactive in the experiment with CRL-7250, with HEK293, in the experiment with NIH3T3 and with HEK293T (setting [3]). Further, the Potency result in the experiment with MCC-13, in the experiment on MCC-26 and with MKL-1 was “inactive” in each case.
As for `NC12CC3CC(CC(C3)C1)C2`, the molecule was classed as inactive in the experiment on CRL-7250, with HEK293, with HaCat [1], with NIH3T3, in the experiment with HACAT [2] and in the experiment on HEK293T (setting [3]). The max response in the experiment with HEK293 is 1.92%; in the experiment with HaCat [1], 3.56%; with NIH3T3, 1.39%. The Potency result in the experiment with MCC-13, with MCC-26 and with MKL-1 was “inactive” in each case.
With `COc1ccc2[nH]cc(CCNC(C)=O)c2c1`, the max response in the experiment on CRL-7250 was -2.01% and -27.6%; in the experiment on HEK293, 0.212%; in the experiment with HaCat [1], -2.62%; in the experiment with NIH3T3 it was 1.71%. For the same molecule, the molecule was called inactive in the experiment with HEK293, in the experiment with HaCat [1], with NIH3T3, in the experiment on HACAT [2] and with HEK293T (setting [3]). The Potency result in the experiment with MCC-13 and in the experiment on MKL-1 was “inactive” each time.
For `CN1CCN(CCCN2c3ccccc3Sc3ccc(Cl)cc32)CC1`, the max response with CRL-7250 is -6.94%; in the experiment with HaCat [1] it was 0.937%; in the experiment on NIH3T3, -25.1%. The molecule was classed as inactive in the experiment on CRL-7250, in the experiment with HaCat [1] and with HACAT [2]. For the same molecule, the figures for the Potency with HEK293 and with MKL-1 were 14.8 µM (active) and 16.6 µM (active), respectively. Besides, the Potency result with MCC-13 and with MCC-26 was “inactive” each time.
Turning to `Cn1cnc2c1c(=O)[nH]c(=O)n2C`, the result with CRL-7250, in the experiment with HaCat [1] and with HACAT [2] was inactive. The Potency with HEK293 was 9.35 µM (active); in the experiment with KB-3-1, 20.9 µM (active); with NIH3T3 it was 26.4 µM (active). The max response with HEK293 was 1.79%; in the experiment on KB-3-1 it was 6.57%; with NIH3T3, 1.38%. Also, the Potency entry with MCC-13 and in the experiment on MKL-1 was “inactive” each time.
As for `O=c1c(O)c(-c2ccc(O)c(O)c2)oc2cc(O)cc(O)c12`, the max response with CRL-7250 is -43%; with HEK293 it was -3.52% and -1.32%; with HaCat [1], -5.77% and -18.7%; in the experiment on KB-3-1, 4.77% and 21.1%; in the experiment on NIH3T3, -3.23%. In addition, the molecule was classed as inactive with CRL-7250. The Potency entry in the experiment on MCC-13 and in the experiment on MKL-1 was “inactive” throughout.
As to `CC1COc2c(N3CCN(C)CC3)c(F)cc3c(=O)c(C(=O)O)cn1c23` (stereo not drawn), the figures for the max response in the experiment on CRL-7250, in the experiment on HEK293 and in the experiment on NIH3T3 were 1.02%, -5.36% and -0.0145%, respectively. Besides, the call in the experiment on CRL-7250, with HEK293, with HaCat [1], in the experiment with NIH3T3, in the experiment with HACAT [2] and with HEK293T (setting [3]) was inactive. The Potency entry in the experiment with MCC-13 and with MKL-1 was “inactive” each time.
As to `COc1ccc2c(c1)c(CC(=O)O)c(C)n2C(=O)c1ccc(Cl)cc1`, the result in the experiment with CRL-7250, with HEK293, in the experiment with HaCat [1], in the experiment with HACAT [2] and with HEK293T (setting [3]) was inactive. For the same molecule, the max response with HEK293 is -16.4%; in the experiment with HaCat [1], -5.33%; in the experiment with KB-3-1 it was 0.589% and -8.59%; with NIH3T3 it was -1.64% and 1.2%. Moreover, the Potency entry in the experiment on MCC-13 and in the experiment on MKL-1 was “inactive” in each case.
